Most compounds without a hit are left out; they make up all but 1.1% or so of the library.
BioA inh-1: M. tuberculosis BioA enzyme inhibitors, primary screen, biochemical, plate reader, single point, HTS; purified M. tuberculosis BioA enzyme; inhibition, % at 9.99 µM; 360,000 compounds, 0.096% hits; in the data active = inhibition above about 40%
PrP UTR inh: inhibition of PrP 5' UTR reporter expression | inhibition, % (test concentration not listed) | AID 488862, 2010 | cell-based PrP 5' UTR mRNA reporter, plate reader | 340,000 compounds, 0.35% hits; in the data active = inhibition above about 52%; note: 0 = median of the neutral control wells
TcdB GH inh: TcdB glycohydrolase inhibitors, primary screen, biochemical, single point, plate reader; 350,000 compounds, 0.24% hits; inhibition, % at 9.99 µM; TcdB glycohydrolase enzymatic assay; in the data active = inhibition above about 10%
FadD28 binding: inhibitors of FadD28 bisubstrate probe binding, primary screen, biochemical, fluorescence polarization, single point. AID 588549, 2011. 360,000 compounds, 0.22% hits. inhibition, % at 12.5 µM. Mycobacterium tuberculosis FadD28 fatty-acid-AMP ligase; in the data active = inhibition above about 8.5%, passing the limit was not always enough
PfHsp40 yeast: rescue of yeast from PfHsp40 toxicity, primary screen, S. cerevisiae, ATP luminescence; S. cerevisiae expressing PfHsp40, growth rescue; growth rescue, % at 12.5 µM; 340,000 compounds, 0.68% hits; AID 504582, 2011; in the data active = growth rescue above about 28%, passing the limit was not always enough;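 note: yeast W303a lacking pdr1 and pdr3 grown in galactose medium; growth measured after three days at 30 °C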
BioA inh-2: Mtb BioA enzyme inhibitors, dose response, biochemical, plate reader, cherry-pick samples, set 03 | shares compounds with BioA inh-1 | purified BioA enzyme | max activity, % | 310 tested, under 10 active | AID 651679, 2012;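 note: top concentration of the dilution series was 10 µM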
Target sequence (P9WQ81 whole entry, looked up): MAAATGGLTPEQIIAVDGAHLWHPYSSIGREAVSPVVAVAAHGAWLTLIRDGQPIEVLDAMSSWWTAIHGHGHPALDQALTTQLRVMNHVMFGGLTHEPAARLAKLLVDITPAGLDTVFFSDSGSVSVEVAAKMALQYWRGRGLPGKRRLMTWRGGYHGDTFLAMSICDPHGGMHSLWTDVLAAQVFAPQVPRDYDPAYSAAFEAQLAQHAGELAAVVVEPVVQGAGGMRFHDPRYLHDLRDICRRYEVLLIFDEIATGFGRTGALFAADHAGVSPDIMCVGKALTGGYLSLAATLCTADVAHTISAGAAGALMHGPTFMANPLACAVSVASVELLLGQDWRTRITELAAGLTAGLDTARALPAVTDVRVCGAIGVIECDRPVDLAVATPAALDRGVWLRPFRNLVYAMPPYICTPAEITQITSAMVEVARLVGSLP
HepG2 cytotox: cytotoxicity in HepG2 cells, dose response, cytotoxicity control, cell-based, plate reader, cherry-pick, two tests. shares compounds with BioA inh-1. max activity, %. 310 tested, under 10 active
3T3 cytotox 5: cytotoxicity in NIH3T3 fibroblasts, dose response, cytotoxicity control, cell-based, plate reader, cherry-pick, two tests | shares compounds with BioA inh-1 | activity change, negative = cytotoxicity, % at 26 µM | 310 tested, under 10 active | AID 651900, 2012
The depositor's hits bear a star. Unless noted, the rule behind the calls is not given here.

How did CCCN1CCN(C(=O)C2CCN(c3nnc(C)c4c(C)n(-c5ccc(C)cc5)nc34)CC2)CC1 do in these assays?
BioA inh-1: 41*; PrP UTR inh: -20; TcdB GH inh: -2; FadD28 binding: -1; PfHsp40 yeast: -1; BioA inh-2: -5; HepG2 cytotox: 17; 3T3 cytotox 5: -9

Results for O=C(C[C@@H]1C=C[C@H](NC(=O)c2ccncc2)[C@@H](CO)O1)NCC1CCCCC1 ?
BioA inh-1: -1; TcdB GH inh: 1

What do the screens show for `COC(=O)c1ccc(Oc2nc(N3CCCCC3)nc(N3CCOCC3)n2)cc1`?
BioA inh-1: 0; PrP UTR inh: -21; FadD28 binding: -2; PfHsp40 yeast: 1

What do the screens show for `O=C(Nc1ncc2c(n1)CC(c1ccco1)CC2=O)c1ccco1` (centres undefined)?
BioA inh-1: 54*; PrP UTR inh: -9; TcdB GH inh: -12; FadD28 binding: -2; PfHsp40 yeast: 0; BioA inh-2: 22; HepG2 cytotox: 25; 3T3 cytotox 5: 3

How did Cc1cccc(OCCn2cc(/C=N/NC(=O)c3ccncc3)c3ccccc32)c1 do in these assays?
PrP UTR inh: -22; FadD28 binding: -2; PfHsp40 yeast: 11

Results for CC=Cc1ccc2n(c1=O)C[C@H]1[C@H](CO)[C@@H](C(=O)NCCOC)[C@@H]2N1Cc1ccccc1OC (mixture of isomers) ?
TcdB GH inh: 0

What do the screens show for `O=C(Nc1ccc(Br)cc1F)C1CCCN(S(=O)(=O)c2cnc[nH]2)C1` (centres undefined)?
BioA inh-1: -1; PrP UTR inh: -10; TcdB GH inh: 0; FadD28 binding: -2; PfHsp40 yeast: 0

How did FC(F)(F)c1nnc(Nc2ccc(Cl)cc2)s1 do in these assays?
BioA inh-1: 3; PrP UTR inh: -68; TcdB GH inh: 0; FadD28 binding: -2; PfHsp40 yeast: 1

How did CC(=O)c1ccc(N2CCN(S(=O)(=O)c3c(C(=O)N4CCCC4)c(C)n(C)c3C)CC2)cc1 do in these assays?
BioA inh-1: 42*; PrP UTR inh: -3; TcdB GH inh: 1; FadD28 binding: 0; PfHsp40 yeast: -2; BioA inh-2: -3; HepG2 cytotox: -5; 3T3 cytotox 5: 13

How did CCC(CO)[n+]1c(C)cc(/C=C2\Sc3ccccc3N2Cc2ccccc2)cc1C (centres undefined) do in these assays?
BioA inh-1: 53*; PrP UTR inh: -2; TcdB GH inh: 22*; FadD28 binding: -3; PfHsp40 yeast: 4; BioA inh-2: -6; HepG2 cytotox: 14; 3T3 cytotox 5: -9

How did CNC[C@@H]1Oc2c(NC(=O)c3cnccn3)cccc2C(=O)N([C@H](C)CO)C[C@H]1C do in these assays?
BioA inh-1: 0; TcdB GH inh: 1

Results for O=C(CCNC(=O)c1ccccc1Cl)Nc1cc(S(=O)(=O)N2CCOCC2)ccc1N1CCOCC1 ?
BioA inh-1: -2; PrP UTR inh: 15; TcdB GH inh: 1; FadD28 binding: -1; PfHsp40 yeast: -2

How did Nc1cc(C(=O)O)ccc1Nc1ccccc1 do in these assays?
BioA inh-1: 75*; PrP UTR inh: -12; FadD28 binding: 4; PfHsp40 yeast: -1; BioA inh-2: -9; HepG2 cytotox: -7; 3T3 cytotox 5: -6

Results for O=C(Nc1ccc2snnc2c1)N1CCN(c2ccccc2)CC1 ?
BioA inh-1: 75*; PrP UTR inh: -23; FadD28 binding: -1; PfHsp40 yeast: -1; BioA inh-2: -8; HepG2 cytotox: 16; 3T3 cytotox 5: 1

Results for N#C[C@H]1[C@@H](c2ccccc2)[C@@H](CO)N1C(=O)Nc1cccc(F)c1 ?
BioA inh-1: 77*; TcdB GH inh: -1; BioA inh-2: 17; HepG2 cytotox: inactive; 3T3 cytotox 5: 8

How did CO[C@@H]1CN(C)C(=O)c2ccc(NC(C)=O)cc2OC[C@@H](C)N(CCc2ccccc2)C[C@H]1C do in these assays?
BioA inh-1: 4; TcdB GH inh: 1

What do the screens show for `CC(=O)N1[C@@H]2c3ccc(-c4cccnc4)c(=O)n3C[C@@H]2[C@@H](CO)[C@@H]1C(=O)NCc1ccccc1Cl`?
BioA inh-1: 85*; TcdB GH inh: 0; BioA inh-2: 9; HepG2 cytotox: inactive; 3T3 cytotox 5: -9

What do the screens show for `CC(=O)c1ccc(N2CCN(C(=O)Cc3cccs3)CC2)cc1`?
BioA inh-1: 49*; PrP UTR inh: -13; FadD28 binding: -5; PfHsp40 yeast: 0; BioA inh-2: -6; HepG2 cytotox: 15; 3T3 cytotox 5: 0

How did CC(Oc1cc2oc(=O)c3c(c2cc1Cl)CCC3)C(=O)NCc1cccnc1 (centres undefined) do in these assays?
BioA inh-1: 47*; PrP UTR inh: -18; TcdB GH inh: -2; FadD28 binding: 0; PfHsp40 yeast: 1; BioA inh-2: -8; HepG2 cytotox: -20; 3T3 cytotox 5: -5

Results for CC=Cc1ccc2n(c1=O)C[C@@H]1[C@@H](CO)[C@H](C(=O)Nc3ccccc3)[C@H]2N1C(=O)CC1CC1 (mixture of isomers) ?
BioA inh-1: 1; TcdB GH inh: -1

What do the screens show for `CC(Oc1ccc2c(-c3ccccc3)cc(=O)oc2c1)C(=O)NCc1ccccn1` (centres undefined)?
BioA inh-1: 42*; PrP UTR inh: -8; TcdB GH inh: 2; FadD28 binding: -2; PfHsp40 yeast: -2; BioA inh-2: -6; HepG2 cytotox: 6; 3T3 cytotox 5: -10

How did O=C(C[C@H]1C[C@@H]2c3cc(NC(=O)NC4CCCCC4)ccc3O[C@@H]2[C@@H](CO)O1)NCc1cccnc1 do in these assays?
BioA inh-1: 2; TcdB GH inh: 0

Results for COC(=O)C[C@@H]1CC[C@@H]2[C@H](COC[C@@H](O)CN2C(=O)Nc2cccc(F)c2)O1 ?
BioA inh-1: 46*; TcdB GH inh: 0; BioA inh-2: -7; HepG2 cytotox: inactive; 3T3 cytotox 5: -1

How did CCCCN1CCCCC1C(=O)Nc1c(C)cccc1C (centres undefined) do in these assays?
BioA inh-1: -4; PrP UTR inh: 8; TcdB GH inh: 1; FadD28 binding: 1; PfHsp40 yeast: 0

Results for C[C@@H]1CN([C@@H](C)CO)C(=O)c2cc(NC(=O)Nc3ccc(C(F)(F)F)cc3)ccc2O[C@@H](C)CCCCO[C@@H]1CN(C)C(=O)NC1CCCCC1 ?
BioA inh-1: -3; TcdB GH inh: -1

Results for O=c1[nH]c2ccccc2nc1-c1ccccc1 ?
BioA inh-1: -1; PrP UTR inh: -41; TcdB GH inh: 3; FadD28 binding: -3; PfHsp40 yeast: 1

Screens: PubChem, Broad Institute
